Data from the supplement of paper PMC13380429.
Where a name gives a salt, the structure may show the parent alone.

test system: Vero E6 infected with SARS-CoV-2; experiment: inhibition of SARS-CoV-2 cytopathic effect; higher = more antiviral protection, active = above 15; conditions: 833.33 nM; 48 h

For `O=C(Nc1ccc(Oc2ccc(Cl)cn2)c(Cl)c1)c1ccccn1`, which “inhibition of SARS-CoV-2 cytopathic effect” value (from here on “inhibition”) is on record?
The value was -3.64% (inactive).

How did the “inhibition” value turn out when `Nc1ncnc2c1ncn2[C@@H]1O[C@H](COP(=O)(O)OP(=O)(O)OP(=O)(O)OP(=O)(O)OC[C@H]2O[C@@H](n3cnc4c(N)ncnc43)[C@H](O)[C@@H]2O)[C@@H](O)[C@H]1O` [diadenosine-tetraphosphate] was run?
The value was 1.06% (inactive).

`CCc1ccc(/C=C2/SC(=S)NC2=O)cc1` was tested. Which “inhibition” value did it give?
The value was 3.21% (inactive).

`NS(=O)(=O)c1ccc(C(=O)O)cc1` [carzenide] was tested. Which “inhibition” value did it give?
Its value is 2.39% (inactive).

Which “inhibition” value does the source give for `CN1C[C@@H]2C[C@H]1CN2c1cc2c(cc1F)c(=O)c(C(=O)O)cn2C1CC1` [danofloxacin] here?
The value was 2.27% (inactive).

With `NNc1nncc2ccccc12` [hydralazine] as the molecule, how does the “inhibition” value read?
The value was -0.12% (inactive).

`COc1cccc(OC)c1OCCNC[C@H]1COc2ccccc2O1` was tested. Which “inhibition” value did it give?
The value was 0% (inactive).

Which “inhibition” value does the source give for `COc1cc2c(cc1OC)-c1cc3ccc(OC)c(OC)c3c[n+]1CC2` [palmatine-chloride] here?
Its value is -2.8% (inactive).

`CC(=O)OCC1=C(C(=O)O)N2C(=O)[C@@H](NC(=O)CSc3ccncc3)[C@H]2SC1` [cephapirin] was tested. Which “inhibition” value did it give?
Its value is 5.89% (inactive).

same assay, conditions: 10000 nM; 48 h

How did the “inhibition” value turn out when `CC(=O)N(c1onc(C)c1C)S(=O)(=O)c1ccc(N)cc1` [sulfisoxazole-acetyl] was run?
Its value is 0.37% (inactive).

Which “inhibition” value does the source give for `CCN(CC)CCCCN1c2ccccc2Oc2ccc(Cl)cc21` here?
Its value is 40.9% (active).

With `COC1=C2C[C@@H](C)C[C@H](OC)[C@H](O)[C@@H](C)/C=C(\C)[C@H](OC(N)=O)[C@@H](OC)/C=C\C=C(/C)C(=O)NC(=CC1=O)C2=O` [geldanamycin] as the molecule, how does the “inhibition” value read?
The value was -4.4% (inactive).

With `CO/N=C(\C(=O)N[C@@H]1C(=O)N2C(C(=O)O)=C(Cn3ccc(=N)n3CCO)CS[C@H]12)c1csc(N)n1` [Cefoselis sulfate] as the molecule, how does the “inhibition” value read?
Its value is 1.21% (inactive).

With `COc1cc2c(cc1OC)-c1c/c(=N\c3c(C)cc(C)cc3C)n(C)c(=O)n1CC2` [trequinsin] as the molecule, how does the “inhibition” value read?
The value was 6.34% (inactive).

How did the “inhibition” value turn out when `N[C@@H]1CCCN(c2c(/C=C3\SC(=O)NC3=O)cccc2-c2ccccc2)C1` was run?
Its value is 0% (inactive).

With `COc1ccc(N2CCOCC2)c2sc(NC(=O)N3CCC(C)(O)CC3)nc12` [tozadenant] as the molecule, how does the “inhibition” value read?
Its value is -2.66% (inactive).

How did the “inhibition” value turn out when `CC(C)n1nccc1-c1ncccc1COc1cccc(O)c1C=O` [voxelotor] was run?
Its value is 6.93% (inactive).

With `CCN(CC)CCOc1ccc(Nc2ncc3cc(-c4c(Cl)cccc4Cl)c(=O)n(C)c3n2)cc1` as the molecule, how does the “inhibition” value read?
Its value is -31.3% (inactive).

Which “inhibition” value does the source give for `O=C(c1ccc(CN2CCOCC2)cc1)N1CCN(C2CC2)CC1` [bavisant] here?
Its value is 5.67% (inactive).

Which “inhibition” value does the source give for `Cc1cc2nc3c(=O)[nH]c(=O)nc-3n(C[C@H](O)[C@H](O)[C@H](O)COP(=O)(O)O)c2cc1C` [riboflavin-5-phosphate-sodium] here?
The value was 0.24% (inactive).

For `COc1nc(N)nc2c1ncn2[C@@H]1O[C@H](CO)[C@@H](O)[C@@H]1O` [nelarabine], which “inhibition” value is on record?
Its value is 1.12% (inactive).

`O=C(c1ccc2nccnc2c1)N1CCCCC1` [ampalex] was tested. Which “inhibition” value did it give?
Its value is 0.77% (inactive).

With `CCCCNc1ncc2c(-c3ccc(CN4CCN(C)CC4)cc3)cn([C@H]3CC[C@H](O)CC3)c2n1` as the molecule, how does the “inhibition” value read?
The value was 7.04% (inactive).

How did the “inhibition” value turn out when `CCN(CC)CCNC(=O)c1ccccc1I` was run?
Its value is 2.51% (inactive).

`CCCN(CCC)S(=O)(=O)c1ccc(C(=O)O)cc1` [probenecid] was tested. Which “inhibition” value did it give?
Its value is -2.19% (inactive).

`Clc1ccc(C2=CCC[C@H]3CC[C@@H]2N3)cn1` was tested. Which “inhibition” value did it give?
Its value is -1.94% (inactive).

Which “inhibition” value does the source give for `O=C(CCc1ccc(O)cc1)c1c(O)cc(O)cc1O[C@@H]1O[C@H](CO)[C@@H](O)[C@H](O)[C@H]1O` [phlorizin] here?
The value was 1.43% (inactive).

For `CCCCCCCCCCCCCC(=O)[O-].CCCCCCCCCCCCCC(=O)[O-].N[C@@H]1CCCC[C@H]1N.[Pt+2]` [miriplatin], which “inhibition” value is on record?
The value was -1.94% (inactive).

With `O=C(NO)c1cnc(N2CCN(S(=O)(=O)c3ccc4ccccc4c3)CC2)nc1` as the molecule, how does the “inhibition” value read?
The value was -22.6% (inactive).

With `CO/N=C(\C(=O)N[C@@H]1C(=O)N2C(C(=O)O)=C(CSc3nc(=O)c(O)nn3C)CS[C@H]12)c1csc(N)n1` [ceftriaxone] as the molecule, how does the “inhibition” value read?
Its value is 2.56% (inactive).

For `C=CC(=O)Nc1cccc(Oc2nc(Nc3ccc(N4CCN(C)CC4)cc3)nc3ccsc23)c1` [olmutinib], which “inhibition” value is on record?
Its value is -10.1% (inactive).

For `CN1[C@@H]2CC[C@H]1C[C@@H](OC(=O)c1c[nH]c3ccccc13)C2` [tropisetron], which “inhibition” value is on record?
The value was -1.17% (inactive).

With `C#C[C@]1(OC(C)=O)CC[C@H]2[C@@H]3CCC4=C[C@@H](OC(C)=O)CC[C@@H]4[C@H]3CC[C@@]21C` [ethynodiol-diacetate] as the molecule, how does the “inhibition” value read?
The value was -1.63% (inactive).

Which “inhibition” value does the source give for `COC(=O)[C@H](NC(=O)c1cc(-c2ccccc2)nc2ccccc12)c1ccccc1` here?
Its value is 1.12% (inactive).

`CN(C)[C@@H]1C(O)=C(C(N)=O)C(=O)[C@@]2(O)C(O)=C3C(=O)c4c(O)ccc(Cl)c4[C@@H](O)[C@H]3C[C@@H]12` [demeclocycline] was tested. Which “inhibition” value did it give?
Its value is 2.34% (inactive).

With `CC1=C(CC(=O)O)c2cc(F)ccc2/C1=C\c1ccc([S+](C)[O-])cc1` (centres undefined) [sulindac] as the molecule, how does the “inhibition” value read?
The value was -2.36% (inactive).

Which “inhibition” value does the source give for `CN1c2c([nH]c(N)nc2=O)NC[C@@H]1CNc1ccc(C(=O)N[C@@H](CCC(=O)O)C(=O)O)cc1` [metafolin] here?
The value was 2.93% (inactive).

With `O=C(Oc1cccc2cccnc12)c1ccccc1` [benzoxiquine] as the molecule, how does the “inhibition” value read?
Its value is -3.29% (inactive).

How did the “inhibition” value turn out when `O=C(O)/C=C/CO` [trans-4-hydroxycrotonic-acid] was run?
Its value is 4.35% (inactive).

`CC1(COc2ccc(CC3SC(=O)NC3=O)cc2)CCCCC1` (centres undefined) [ciglitazone] was tested. Which “inhibition” value did it give?
Its value is 4.02% (inactive).

How did the “inhibition” value turn out when `O=C(Nc1ccc(Oc2ccc(Cl)cn2)c(Cl)c1)c1ccccn1` was run?
Its value is 0.26% (inactive).

How did the “inhibition” value turn out when `Nc1ncnc2c1ncn2[C@@H]1O[C@H](COP(=O)(O)OP(=O)(O)OP(=O)(O)OP(=O)(O)OC[C@H]2O[C@@H](n3cnc4c(N)ncnc43)[C@H](O)[C@@H]2O)[C@@H](O)[C@H]1O` [diadenosine-tetraphosphate] was run?
The value was -1.97% (inactive).

Which “inhibition” value does the source give for `CCc1ccc(/C=C2/SC(=S)NC2=O)cc1` here?
The value was 1.11% (inactive).

How did the “inhibition” value turn out when `NS(=O)(=O)c1ccc(C(=O)O)cc1` [carzenide] was run?
The value was -0.52% (inactive).

For `CN1C[C@@H]2C[C@H]1CN2c1cc2c(cc1F)c(=O)c(C(=O)O)cn2C1CC1` [danofloxacin], which “inhibition” value is on record?
The value was 6.15% (inactive).

With `NNc1nncc2ccccc12` [hydralazine] as the molecule, how does the “inhibition” value read?
Its value is 0.87% (inactive).

For `COc1cccc(OC)c1OCCNC[C@H]1COc2ccccc2O1`, which “inhibition” value is on record?
Its value is 0.85% (inactive).

How did the “inhibition” value turn out when `COc1cc2c(cc1OC)-c1cc3ccc(OC)c(OC)c3c[n+]1CC2` [palmatine-chloride] was run?
Its value is 2.04% (inactive).

How did the “inhibition” value turn out when `CC(=O)OCC1=C(C(=O)O)N2C(=O)[C@@H](NC(=O)CSc3ccncc3)[C@H]2SC1` [cephapirin] was run?
The value was 2.88% (inactive).
